The record followed here is PubChem BioAssay (NCI).

Assay in all cases: NCI-60 one-dose screen, 48 h (100 = growth as untreated, 0 = no growth, -100 = all killed)
Common to all, as to conditions: 10 µM unless noted

In assay [1] the test system is HCT-15 colon.
The subject of assay [2] is HT29 colon.
The test system of assay [3] is SNB-75 CNS.
Assay [4] deals with SNB-19 CNS.
Assay [5] has as its system PC-3 prostate.
Assay [6] concerns SK-MEL-5 melanoma.
The test system of assay [7] is UACC-62 melanoma.
The subject of assay [8] is LOX IMVI melanoma.
Assay [9] concerns SK-MEL-28 melanoma.
Assay [10] concerns U251 CNS.

This is part of a sample that, as a whole, favours compounds with a hit. Of some 83,000 tested, about 20% had one in any assay.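 A percent growth of 40 corresponds to 60% growth inhibition; 0 means no net growth; -100 means all cells died. Active threshold: below 10.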 Unmarked numbers belong to inactive results. The source made the active and inactive calls.

For `CCOC(=O)C1=C(c2ccccc2)N=C2N(c3ccccc3)N=C(C(C)=O)N2C1c1ccc(F)cc1` (stereo unspecified), the growth in [1] was 90.8%; in assay [2] it was 109%; in assay [3], 89.4%; in [4], 95.4%; in assay [5], 89.4%; in assay [6], 97.6%. In addition, the growth in [7] was 89.5%; in assay [8], 102%; in assay [9], 105%.

On to `O=S(=O)(N=C1C(Cl)=C(Cl)C(=NS(=O)(=O)c2ccccc2)C(Cl)=C1Cl)c1ccccc1`, for which the growth in assay [1] is 7.28% (active); in [2], 14%; in assay [3], 132%; in assay [4] it was 95.9%; in [5] it was 121%; in assay [6] it was 87%. For the same molecule, the figures for the growth in assay [7], in assay [8] and in [9] were 67.1%, 54.6% and 89.5%, respectively.

For the molecule `CCOC(=O)c1nnn(-c2no[n+]([O-])c2-c2ccc(OC)cc2)c1COc1cccc2cccnc12`, the growth was 22.2% in assay [1]; 3.79% (active) in [2]; 73.1% in assay [3]; 25.2% in [4]; 14.9% in assay [10]; 34.2% in assay [5]. The figures for the growth in [7], in [8] and in assay [9] were 8.44% (active), -43.1% (active) and 58.2%, respectively.

For the molecule `CC(O)CNC(Cc1ccccc1)c1ccc2c(c1)OCO2` (stereo unspecified), the growth is 104% in [1]; 65.5% in assay [2]; 90.2% in assay [3]; 101% in assay [4]; 65.8% in assay [5]; 100% in assay [6]. In addition, the growth in assay [7] is 91.4%; in assay [8] it was 92.5%; in assay [9], 72.3%.

Turning to `Nc1c(C(=O)Nc2cccc3ncccc23)sc2nc3c(cc12)CN(Cc1ccccc1)CC3`, the growth in assay [1] was 74.2%; in [2], 81.7%; in [3] it was 84.2%; in assay [4], 82.3%; in [5], 77%; in assay [6], 19.2%. The growth in [7] was 53.5%; in assay [8], 88.6%; in assay [9], 81.7%.

Turning to `O=C1c2cccnc2C(=O)c2c1c(C(=O)OCCc1ccccn1)c1ccccn21`, the growth in assay [1] was -75.9% (active); in assay [2] it was -75% (active); in assay [3] it was -85.3% (active); in assay [4], -38.7% (active); in assay [5], -3.59% (active); in [6], -94.2% (active). Moreover, the growth in assay [7] is -55.6% (active); in assay [8], -50% (active); in assay [9] it was -33.3% (active).

For `CC1(C)N=C(N)N=C(N)N1c1ccc(S(=O)(=O)Nc2nccs2)cc1`, the growth in assay [1] is 103%; in [2], 102%; in assay [3] it was 64.9%; in [4] it was 98.2%; in [10], 103%; in assay [5], 93.7%. Also, the growth in assay [7] was 93.6%; in [8], 100%; in assay [9], 106%.

On to `C=C1C(=O)O[C@H]2[C@H]1CC/C(COC(=O)/C=C\C(=O)NCc1ccc(Cn3c(=O)sn(CCCCl)c3=O)cc1)=C\CC[C@@]1(C)O[C@@H]21`, for which the growth in assay [1] was 30.8%; in assay [2] it was 46.9%; in assay [3], 88.5%; in [4], 94.8%; in assay [5], 76.9%; in assay [6], 102%. The growth in assay [7] was 65.1%; in [8], 64.2%; in assay [9], 100%.

Turning to `C(=C(\C1=NCCN1)n1ccc2ccccc21)/c1ccccc1`, the growth in assay [1] is 99.6%; in [2] it was 103%; in assay [3], 80.7%; in assay [4] it was 99.9%; in assay [5], 95.5%; in assay [6], 98.3%. The values for the growth in assay [7], in assay [8] and in assay [9] were 93.5%, 93.3% and 106%, respectively.

Consider `O=c1ccc2ccc(OCCN3CCCCC3)cc2o1`, for which the growth in assay [1] was 108%; in assay [2], 98.9%; in assay [3], 105%; in assay [10], 103%; in assay [5], 23.5%; in assay [6], 107%. Moreover, the results for the growth in [7], in assay [8] and in assay [9] were 94.1%, 101% and 102%, respectively.

Take `Cc1[nH]c(C(=O)Nc2ccccc2OC2CCN(CCN3CCOCC3)CC2)c(Cl)c1Cl`: the growth in assay [1] was 83.6%; in assay [2], 73.7%; in [3] it was 76.1%; in [10] it was 93.3%; in assay [5], 78.3%; in assay [6] it was 87.9%. Moreover, the figures for the growth in assay [7], in [8] and in [9] were 108%, 86.3% and 104%, respectively.

For the molecule `Cc1cn(C)cn1`, the growth in assay [1] was 99%; in assay [2], 98.7%; in assay [3], 98.7%; in assay [10] it was 98%; in [5] it was 93.9%; in assay [6], 112%. The results for the growth in assay [7], in assay [8] and in assay [9] were 105%, 94.6% and 109%, respectively.

With `C[C@H]1[C@H](C)CC[C@]2(C(=O)NCCNCCN)CC[C@]3(C)C(=CC[C@@H]4[C@@]5(C)CCC(=O)C(C)(C)[C@@H]5CC[C@]43C)[C@H]12`, the growth was 13.1% in assay [1]; 4.06% (active) in assay [2]; 65% in assay [3]; -28.6% (active) in [10]; 38.5% in [5]; 85.3% in assay [6]. Also, the growth in [7] was 77.5%; in [8], -76.7% (active); in assay [9] it was 81.5%.

`COC12C=C/C(=C(/C(=O)OCc3cncnc3)C(=O)CCCCCCCCC3(OC)C=C/C(=C(/C(=O)OCc4cncnc4)C(=O)CCCCCCCC1)O3)O2`: the growth in [1] was -49.1% (active); in assay [2] it was 1.94% (active); in assay [3], 22.4%; in [10] it was -36.5% (active); in [5], -55.1% (active); in [6], -79.9% (active). Further, the results for the growth in [7], in [8] and in assay [9] were -56.9% (active), -61.8% (active) and -45% (active), respectively.

Turning to `CC(=O)Nc1sc2c(c1-c1nc3ccccc3s1)CNC2`, the growth was 11.3% in assay [1]; 15.7% in assay [2]; 29.5% in assay [3]; 27.3% in assay [10]; 21.7% in [5]; 17.4% in assay [6]. For the same molecule, the results for the growth in assay [7], in assay [8] and in assay [9] were 20.1%, 3.64% (active) and 34.2%, respectively.

As for `N#Cc1c(-c2ccccc2)nc2c(c(-c3ccc(Cl)cc3)nn2-c2ccccc2)c1-c1ccc([N+](=O)[O-])cc1`, the growth was 99.4% in assay [1]; 93.5% in assay [2]; 88.3% in assay [3]; 90.9% in [4]; 88.7% in [5]; 99.2% in [6]. Besides, the growth in [7] was 86.5%; in [8], 94.7%; in [9], 102%.

For the molecule `c1cc(OCCCCCOc2cccc(-c3nc4ccccc4[nH]3)c2)cc(-c2nc3ccccc3[nH]2)c1`, the growth in assay [1] is 12.3%; in assay [2] it was 5.53% (active); in [3], 31.4%; in [4], 22.3%; in [5], -13.1% (active); in [7] it was 8.55% (active). Besides, the growth is -27.8% (active) in [8] and 18.7% in [9].

Take `Cc1ccc(Cc2cnc(NC(=O)/C=C/c3ccc(C)o3)s2)cc1`: the growth in [1] is 19.9%; in assay [2], 11.4%; in [3], 26.7%; in [10] it was 41.9%; in assay [5], 33.3%; in assay [6], 23.8%. In addition, the results for the growth in assay [7], in assay [8] and in assay [9] were 31.9%, 49.5% and 65.5%, respectively.

`C#Cc1cccc(NC(=O)C2CCCCN2C(=O)CCl)c1` (stereo unspecified): the growth is -54.7% [8.25 µM] (active) in assay [1]; -52.5% [8.25 µM] (active) in assay [2]; -5.47% [8.25 µM] (active) in assay [3]; -62.2% [8.25 µM] (active) in [10]; -7.93% [8.25 µM] (active) in assay [5]; -81.7% [8.25 µM] (active) in assay [6]. Further, the growth was -84.8% [8.25 µM] (active) in [7], -74.6% [8.25 µM] (active) in assay [8] and 2% [8.25 µM] (active) in assay [9].

Turning to `CC(C)CCC[C@@H](C)[C@H]1CC[C@H]2[C@@H]3CC=C4c5sc(Nc6cc(C(F)(F)F)cc(C(F)(F)F)c6)nc5CC[C@]4(C)[C@H]3CC[C@]12C`, the growth was 101% in [1]; 110% in assay [2]; 95.5% in assay [3]; 96% in [10]; 92.8% in [5]; 100% in assay [6]. The growth was 94.5% in [7], 96.8% in assay [8] and 113% in assay [9].

In the case of `COc1ccc(C(c2cc(OC)c(OC)c(OC)c2)N2CCCCC2)cc1` (stereo unspecified), the growth in [1] was 20.6%; in assay [2], 7.93% (active); in assay [3], 26.6%; in assay [10] it was 26.1%; in assay [5], 25.1%; in assay [6], 29.5%. Further, the growth in assay [7] was 18.2%; in assay [8], 36.3%; in [9], 47.2%.

As to `O=C(NC1CCC(Br)CC1)C1CCCC(S(=O)(=O)NC2CCCCC2)C1` (stereo unspecified), the growth in assay [1] is 18.8% [25 µM]; in assay [2] it was 28.7% [25 µM]; in [3], 27.4% [25 µM]; in [10] it was 18.5% [25 µM]; in assay [5], 4.26% [25 µM] (active); in assay [6] it was -68% [25 µM] (active). The growth in assay [7] is 9.41% [25 µM] (active); in [8] it was 15.8% [25 µM]; in assay [9], 24.7% [25 µM].

As to `COc1ccc2c(c1)C(C)Cc1c(ncnc1-n1cnc3cc(C)ccc31)N2C` (stereo unspecified), the growth in assay [1] is 13.2%; in assay [2], 5.82% (active); in assay [3] it was 63.3%; in assay [10], 18.5%; in assay [5], 24.7%; in [6] it was -14.1% (active). Moreover, the growth in assay [7] was 36.1%; in [8], 21.9%; in assay [9] it was 64.3%.

Consider `COc1cc(/C=C2\C(=O)N(CCCOc3cc(O)c4c(=O)cc(-c5ccccc5)oc4c3)c3ccccc32)cc(OC)c1O`, for which the growth was 42.4% in assay [1]; -16.1% (active) in assay [2]; 47.6% in assay [3]; 60.9% in assay [10]; 67% in assay [5]; 71.9% in [6]. The growth in [7] is 46.8%; in assay [8], 58.8%; in assay [9] it was 90.9%.

Regarding `c1ccc(-c2nc3ccccc3[nH]2)c(OCCCCCOc2ccccc2-c2nc3ccccc3[nH]2)c1`, the growth in [1] was 58%; in [2], 74.8%; in assay [3], 89.8%; in assay [10] it was 74.5%; in assay [5], 43.4%; in assay [6], 58.9%. In addition, the results for the growth in assay [7], in [8] and in [9] were 59.1%, 62% and 45.9%, respectively.

As for `O=C(CSc1nnnn1-c1ccccc1)Nc1ccc(Oc2ccccc2)cc1`, the growth was 97.4% in assay [1]; 108% in [2]; 101% in assay [3]; 101% in assay [10]; 96.1% in assay [5]; 103% in [6]. For the same molecule, the growth was 82.3% in assay [7], 104% in assay [8] and 100% in assay [9].

For `OC1(c2ccccc2)c2ccccc2N(c2ccccc2)c2ccc(Cl)cc21` (stereo unspecified), the growth in assay [1] is -44.2% (active); in assay [2] it was -77.5% (active); in assay [3], -57.6% (active); in assay [10], -87.9% (active); in assay [5], -75.1% (active); in [6], -97.6% (active). Further, the growth in [7] was -92% (active); in [8] it was -93.6% (active); in assay [9], -97.1% (active).

In the case of `CC1(C)CC[C@]23CC[C@]4(C)[C@H](CC[C@@H]5[C@@]6(C)C/C(=C/O)C(=O)C(C)(C)[C@@H]6CC[C@]54C)[C@H]2[C@H]1OC3`, the growth in [1] was 110%; in assay [2] it was 100%; in [3] it was 104%; in [10] it was 105%; in assay [5], 86.1%; in assay [6] it was 101%. The growth in [7] was 93%; in [8] it was 90.8%; in assay [9] it was 107%.
